From PubChem
Rows were chosen to be rich in hits. Some 2.5% of all compounds tested hit in one or more screens of this group.
Cruzain inh noDet – blocks cruzain activity in detergent-free assay; P25779; purified cruzain, Z-FR-AMC fluorescence, no detergent; Potency, µM, hits mostly inhibitors; hit rate 2.3% among 200,000; AID 1476; further: nearly all actives have a fitted effect of over 40% in size
Target sequence (P25779 123-467 limits assumed): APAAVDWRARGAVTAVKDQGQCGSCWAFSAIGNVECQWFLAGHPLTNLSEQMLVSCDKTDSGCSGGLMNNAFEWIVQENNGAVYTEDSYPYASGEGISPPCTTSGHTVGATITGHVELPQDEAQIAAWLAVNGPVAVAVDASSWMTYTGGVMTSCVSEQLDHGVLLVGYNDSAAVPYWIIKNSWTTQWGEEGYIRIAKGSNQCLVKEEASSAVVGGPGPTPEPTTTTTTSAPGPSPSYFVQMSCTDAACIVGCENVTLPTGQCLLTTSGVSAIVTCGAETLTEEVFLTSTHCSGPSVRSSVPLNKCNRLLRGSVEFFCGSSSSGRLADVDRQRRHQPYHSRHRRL
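Purified cruzain at 1.5 nM, pre-incubated 15 min with compound at room temperature in 100 mM sodium acetate pH 5.5, 5 mM DTT, 0.00005% Triton X-100. Reaction started with 2 uM Z-FR-AMC; AMC fluorescence increase over 60 s gives rate.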
Cruzain Triton – inhibitors of Trypanosoma cruzi cruzain with detergent; P25779; purified cruzain, Z-FR-AMC fluorescence, 0.01% Triton; Potency, µM, actives largely listed as inhibitors; hit rate 0.43% among 200,000; further: nearly all actives have a fitted effect of over 40% in size
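Z-FR-AMC hydrolysis (2 uM substrate) by cruzain (1.5 nM) monitored kinetically at ex 360/em 450 nm after 15 min room-temperature compound exposure; 0.01% Triton X-100, pH 5.5, 5 mM DTT.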
Each line names hits and unclear results; the compound was inactive in the other large screens. The call rests on the fitted dose curve; in most records, active means well fitted curve in the direction sought with a large enough effect; inconclusive means small, poorly fitted or top-dose-only effect, or another doubt; inactive means no such curve, though single readings can be large; an effect the other way counts as inactive or inconclusive.

COc1ccc(C2c3c(ccc4ccccc34)Oc3ncn4nc(Cc5ccc(OC)c(OC)c5)nc4c32)cc1 (stereo unspecified)	none
COc1cccc(Cn2c(=O)cc(C)c3c(C)nn(-c4ccc(C)cc4)c32)c1	none
COC(=O)c1c(NC(=O)c2ccc(C)c(S(=O)(=O)Nc3ccccc3C)c2)sc2c1CCCC2	Cruzain inh noDet 7.94µM
CCc1ccccc1NC(=O)Cn1nnc(C(=O)NCc2cccs2)c1N	Cruzain inh noDet 20µM
CCc1ccc(Cn2c(CNS(=O)(=O)c3ccc(F)c(Cl)c3)nc3cccnc32)cc1	none
CN(c1ccccc1)S(=O)(=O)c1ccc(Cl)c(C(=O)Nc2nc3ccccc3[nH]2)c1	Cruzain inh noDet inconclusive
CCCSc1nc2c(cnn2-c2ccc(Cl)cc2)c(=O)[nH]1	Cruzain inh noDet 10µM
CCOc1ccc2nc(NC(=O)c3cccc(-c4cc5ccccc5oc4=O)c3)sc2c1	Cruzain inh noDet 13µM
COc1ccc2c(c1)-c1nc(NC(=O)c3ccc(OC)c(Br)c3)sc1CC2	Cruzain inh noDet 10µM
COc1ccc(-n2nc(C(=O)N3CCCCC3)c3c4ccccc4n(C)c3c2=O)cc1Cl	none
N#Cc1nc(-c2ccc(COc3ccccc3)o2)oc1NCc1ccccc1	none
COc1ccc(Cl)cc1Nc1ccc2cc(S(=O)(=O)N3CCCCC3)ccc2n1	Cruzain inh noDet 25µM
O=c1cc(CSc2nnnn2-c2ccccc2)nc2nc[nH]n12	none
COc1ccccc1NC(=O)C(C)Sc1nnc2ccc3ccccc3n12 (stereo unspecified)	none
Cc1ccc(NC2=C(C(=O)c3ccccc3)N(C)S(=O)(=O)c3ccccc32)cc1	Cruzain inh noDet 20µM
Cc1ccc(/C=C(\C#N)c2nn(-c3ccccc3)c(N)c2C#N)cc1	none
N#C/C(=C\c1ccc(Oc2ccc(C(F)(F)F)cc2[N+](=O)[O-])cc1)c1nc2ccccc2[nH]1	Cruzain inh noDet inconclusive
CCOc1ccc(NC(=O)c2c(NC(=O)Cc3ccccc3)sc3c2CCCC3)cc1	none
COC(=O)c1ccc2c(=O)n(CCCCCC(=O)N3CCN(c4cc(C)ccc4C)CC3)c(=O)[nH]c2c1	none
N=C(N)c1ccccc1	none
COc1ccc(-c2nnc3sc(-c4ccccc4OC)nn23)cc1	Cruzain inh noDet inconclusive
COc1ccccc1OCCn1c(NC(=O)c2ccccc2)nc2ccccc21	none
COc1ccc(Nc2oc(-c3ccc(COc4cccc(C)c4)o3)nc2C#N)cc1	Cruzain inh noDet 15.8µM
CCCn1c(-c2ccc(F)cc2)nc2c(NCCCCN3CCCC3)nc(C)nc21	none
CCC(C)C(=O)Nc1nc(C)c(-c2csc(Nc3cc(Cl)ccc3OC)n2)s1 (stereo unspecified)	none
COc1cc(Cl)c(C)cc1NC(=O)CN1c2ccccc2S(=O)(=O)c2ccccc21	Cruzain inh noDet 25µM
Cc1ccc(OCC(=O)Nc2sc3c(c2C(N)=O)CCCC3)c(C(C)(C)C)c1	none
Cc1ccc(C)c(CN2C(=O)C3(c4ccccc42)N(c2ccc(Cl)cc2)C(=O)CS3(=O)=O)c1 (stereo unspecified)	Cruzain inh noDet 3.2µM
O=C(NCc1ccccc1)c1ccc2nccnc2c1	none
CN(C)S(=O)(=O)c1cc(NC(=O)COC(=O)Cc2ccccc2)ccc1Cl	none
Cc1ccc(C)c(N2CCN(C(=O)c3cc4ccc5cccnc5c4[nH]3)CC2)c1	none
CCn1cc(C(=O)NCCN(CC(C)C)CC(C)C)c(=O)c2cc(S(=O)(=O)N(C)C3CCCCC3)ccc21	none
Cc1cc(NC(=O)CN(c2cccc(C)c2C)S(=O)(=O)c2ccccc2)ccc1Br	Cruzain inh noDet 6.31µM
CCCC1(c2ccccc2)NC(=O)N(CC(=O)Nc2sc(-c3ccccc3)cc2C(=O)OCC)C1=O (stereo unspecified)	Cruzain inh noDet 7.94µM
Cc1csc(NC(=O)CSc2nsc(SCC(=O)Nc3nc(C)cs3)c2C#N)n1	Cruzain inh noDet inconclusive
COc1ccc(C2=CC(c3ccccc3Cl)n3nc(-c4ccc(C)cc4)nc3N2)cc1 (stereo unspecified)	Cruzain inh noDet 3.16µM
COc1ccc(Cn2cc(C(=O)c3ccc(OC)cc3)c(=O)c3cc4c(cc32)OCCO4)cc1	none
Cc1cccc(C)c1NC(=O)CCCn1c(=O)c2cccn2c2ccccc21	Cruzain inh noDet inconclusive
CC(=O)c1cccc(NC(=O)c2ccc3c(c2)c(C)c(C)n3Cc2ccc(Cl)cc2)c1	Cruzain inh noDet 6.31µM
CCCN(CCC)CCNC(=O)c1cc2c(=O)n(C)c3ccccc3c2n1C	Cruzain inh noDet inconclusive, Cruzain Triton 16µM
COc1ccc(NC(=O)CSc2nc3ccccc3c(=O)n2CCC(=O)NC2CCCCC2)c(OC)c1	none
Cc1c(O)c(CN2CCCCC2)cc2c3c(c(=O)oc12)CCC3	Cruzain inh noDet inconclusive
COc1ccc(C(=O)c2sc3nc(-c4ccccc4)ccc3c2N)cc1OC	none
N#Cc1ccc(C(=O)Nc2ccc(Cl)c(-c3nc4cc(Cl)ccc4o3)c2)c(F)c1	none
CCCN1C(=O)c2[nH]nc(-c3ccccc3O)c2C1c1ccc(OCc2ccccc2)c(OC)c1 (stereo unspecified)	Cruzain inh noDet inconclusive
CCCCC/C=C\C/C=C\C/C=C\C/C=C\CCCC(=O)O[C@H](COCCCCCCCCCCCCCCCC)COP(=O)([O-])OCC[N+](C)(C)C	none
Cc1cccc(N2CC(C(=O)Nc3nnc(SCC(=O)Nc4cc(C)on4)s3)CC2=O)c1 (stereo unspecified)	Cruzain inh noDet 10µM
Cc1cccc(NC(=O)CSc2nc(=O)n(CCN3CCOCC3)c3c2CCC3)c1	none
CCOC(=O)c1sc(NC(=O)C(C)Sc2nc(-c3ccccc3)cc(C(F)(F)F)n2)c(C(=O)OC)c1C (stereo unspecified)	none
CCc1ccc(NS(=O)(=O)c2ccc3[nH]cc(C(=O)NCCc4ccccc4)c(=O)c3c2)cc1	Cruzain inh noDet 7.9µM
CN(C)S(=O)(=O)c1cc(NC(=O)[C@H](Cc2ccccc2)N2C(=O)c3ccccc3C2=O)ccc1Cl	Cruzain inh noDet 20µM
COc1cc(-c2nn3c(-c4ccccc4)nnc3s2)cc(OC)c1OC	Cruzain inh noDet inconclusive
Cc1cc(N=Cc2c(O)n(-c3ccc4c(c3)OCO4)c(=O)c3ccccc23)ccn1	none
Cc1ccc(Cc2nc3ccccc3nc2SCC(=O)N2CCCCC2)cc1	none
C=CCn1c(C)cc(C(=O)COC(=O)CNC(=O)c2ccccc2)c1C	Cruzain inh noDet 20µM, Cruzain Triton 25µM
CCC(C)NC(=O)c1ccc2c(c1)sc1nc(-c3ccc(OC)cc3)cn12 (stereo unspecified)	none
Cc1cc(N2CCN(S(=O)(=O)c3ccccc3)CC2)c2ccccc2n1	none
O=C(Cc1ccccc1)Nc1sc2c(c1C(=O)Nc1ccccc1Cl)CCCC2	none
CC(=O)c1cccc(NC(=O)c2noc3c2CSc2ccccc2-3)c1	none
CCC(=O)N1CCc2cc(Br)cc(S(=O)(=O)N3CCC(C(=O)Nc4ccccc4F)CC3)c21	Cruzain inh noDet inconclusive
O=C(CSc1nc(C2CC2)nc2ccccc12)N1c2ccccc2Sc2ccc(C(F)(F)F)cc21	Cruzain inh noDet 4µM
Cc1ccc(C(=O)c2oc3ccccc3c2NC(=O)Cc2coc3cc(C)ccc23)cc1	none
CC(=O)c1ccc(NC(=O)CCCN2C(=O)/C(=C/C(C)=C/c3ccccc3)SC2=S)cc1	Cruzain inh noDet 31.6µM
CCOc1ccc(CNC(=O)c2cccc(NC(=O)N3CCSc4ncccc43)c2)cc1OC	none
O=c1[nH]c(-c2ccc(Cl)cc2)nc2c1cnn2-c1ccccc1	Cruzain inh noDet 25µM
Clc1ccccc1CNCCCSc1nnnn1-c1ccccc1	none
CCCCCCOc1ccc(C2C(=O)N(C3CCCCC3)CC(=O)N2CCCC)cc1 (stereo unspecified)	none
Cc1ccc(-c2nc3ccccc3[nH]2)cc1NC(=O)c1ccc2c(c1)OCO2	Cruzain inh noDet inconclusive
Cc1ccc(-c2csc(C3C(N)=NC(S)=C(C#N)C34CCCCC4)n2)cc1 (stereo unspecified)	Cruzain inh noDet 16µM
COc1ccc(/C=C(/CC(=O)NCc2ccc(Cl)cc2)c2nc3ccccc3s2)cc1	Cruzain inh noDet 31.6µM
